In publication PMC7862700, “An all-to-all approach to the identification of sequence-specific readers for epigenetic DNA modifications on cytosine”:

Legend:
Assay in all cases: DAPPL (digital affinity profiling via proximity ligation, sequencing); 10 mM Tris-HCl pH 7.5, 50 mM NaCl, 1 mM DTT, 4% glycerol, room temperature, 30 min; GST-TFs on glutathione beads, 16-mer random dsDNA library, 0.1% formaldehyde crosslink after washing; high values mean tight binding
[1] = biological target: T1, FLI1 (Homo sapiens, UniProt Q01543 1-452); conditions: protein: recombinant; tags: N-terminal GST; dsDNA, one strand shown
T1 sequence: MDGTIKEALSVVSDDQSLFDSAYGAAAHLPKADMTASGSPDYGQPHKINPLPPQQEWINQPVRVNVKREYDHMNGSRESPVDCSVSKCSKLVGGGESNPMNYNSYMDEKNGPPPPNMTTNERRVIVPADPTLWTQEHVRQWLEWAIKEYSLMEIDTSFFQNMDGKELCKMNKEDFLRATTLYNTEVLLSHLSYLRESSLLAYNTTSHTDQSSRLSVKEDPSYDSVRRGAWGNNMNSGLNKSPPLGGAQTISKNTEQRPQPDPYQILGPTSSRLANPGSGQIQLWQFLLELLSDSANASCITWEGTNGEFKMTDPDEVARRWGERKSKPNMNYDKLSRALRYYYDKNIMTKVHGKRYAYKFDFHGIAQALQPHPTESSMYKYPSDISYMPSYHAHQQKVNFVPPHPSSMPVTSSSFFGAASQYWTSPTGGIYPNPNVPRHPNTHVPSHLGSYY
In short: (§1)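 The binding signal reported is, for every hexamer, its read frequency for a factor over its read frequency for the tag-only sample. Reads came from pools of yeast-expressed, GST-fused human transcription factors on glutathione beads, barcoded with DNA and mixed with that sample, which were incubated with 200 nmole of a random double-stranded 16-mer DNA library in Tris/NaCl/DTT/glycerol buffer at room temperature for 30 min. After washing, the pools were crosslinked with 0.1% formaldehyde, proximity-ligated with BsaI/T4 ligase for 1 h at 37 °C, PCR-amplified and sequenced on an Illumina NextSeq500.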

[2] = biological target: T2, ELK1 (Homo sapiens, UniProt P19419 1-428); conditions: protein: recombinant; tags: N-terminal GST; dsDNA, one strand shown
T2 sequence: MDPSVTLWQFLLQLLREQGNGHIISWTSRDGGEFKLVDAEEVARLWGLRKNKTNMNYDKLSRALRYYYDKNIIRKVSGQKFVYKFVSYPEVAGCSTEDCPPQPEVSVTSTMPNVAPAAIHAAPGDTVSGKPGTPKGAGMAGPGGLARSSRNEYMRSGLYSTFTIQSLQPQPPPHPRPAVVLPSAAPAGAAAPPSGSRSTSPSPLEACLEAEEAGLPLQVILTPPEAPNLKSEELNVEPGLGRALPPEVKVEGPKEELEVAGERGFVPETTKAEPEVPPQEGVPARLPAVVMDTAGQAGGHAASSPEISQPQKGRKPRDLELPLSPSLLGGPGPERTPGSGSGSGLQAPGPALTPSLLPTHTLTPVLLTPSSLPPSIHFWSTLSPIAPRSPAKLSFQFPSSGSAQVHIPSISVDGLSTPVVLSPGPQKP
In short: as §1

[3] = biological target: T3, GABPA (Homo sapiens, UniProt Q06546 1-454); conditions: protein: recombinant; tags: N-terminal GST; dsDNA, one strand shown
T3 sequence: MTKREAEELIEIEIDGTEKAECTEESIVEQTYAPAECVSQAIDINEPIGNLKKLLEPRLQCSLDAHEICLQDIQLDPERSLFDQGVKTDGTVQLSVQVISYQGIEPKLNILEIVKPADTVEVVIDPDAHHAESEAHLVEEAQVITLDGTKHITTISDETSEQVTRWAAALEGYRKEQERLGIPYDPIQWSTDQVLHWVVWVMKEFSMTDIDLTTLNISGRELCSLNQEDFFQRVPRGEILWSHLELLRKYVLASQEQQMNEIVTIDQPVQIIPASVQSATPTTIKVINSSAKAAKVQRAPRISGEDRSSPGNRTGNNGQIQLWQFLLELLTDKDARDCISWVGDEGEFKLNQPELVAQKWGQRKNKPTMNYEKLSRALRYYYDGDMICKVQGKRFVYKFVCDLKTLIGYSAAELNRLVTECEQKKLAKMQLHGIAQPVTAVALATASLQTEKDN
In short: as §1

[4] = biological target: T4, ERG (Homo sapiens, UniProt P11308 1-479); conditions: protein: recombinant; tags: N-terminal GST; dsDNA, one strand shown
T4 sequence: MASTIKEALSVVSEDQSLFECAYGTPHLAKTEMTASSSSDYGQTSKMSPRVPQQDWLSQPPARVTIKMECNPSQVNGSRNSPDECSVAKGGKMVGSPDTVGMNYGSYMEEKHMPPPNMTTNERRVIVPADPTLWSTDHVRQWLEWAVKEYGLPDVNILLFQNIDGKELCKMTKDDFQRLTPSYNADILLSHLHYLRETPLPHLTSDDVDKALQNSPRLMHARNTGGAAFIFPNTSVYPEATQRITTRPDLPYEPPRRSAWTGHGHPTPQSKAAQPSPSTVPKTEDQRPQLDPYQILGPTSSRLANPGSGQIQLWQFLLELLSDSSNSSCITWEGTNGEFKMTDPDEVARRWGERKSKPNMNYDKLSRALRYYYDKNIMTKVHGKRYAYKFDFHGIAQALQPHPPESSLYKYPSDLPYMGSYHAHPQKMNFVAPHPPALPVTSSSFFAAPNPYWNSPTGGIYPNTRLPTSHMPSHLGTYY
In short: as §1

[5] = biological target: ELF1 (Homo sapiens, UniProt P32519 1-619); conditions: protein: recombinant; tags: N-terminal GST; dsDNA, one strand shown
Chain of ELF1 (P32519 whole entry): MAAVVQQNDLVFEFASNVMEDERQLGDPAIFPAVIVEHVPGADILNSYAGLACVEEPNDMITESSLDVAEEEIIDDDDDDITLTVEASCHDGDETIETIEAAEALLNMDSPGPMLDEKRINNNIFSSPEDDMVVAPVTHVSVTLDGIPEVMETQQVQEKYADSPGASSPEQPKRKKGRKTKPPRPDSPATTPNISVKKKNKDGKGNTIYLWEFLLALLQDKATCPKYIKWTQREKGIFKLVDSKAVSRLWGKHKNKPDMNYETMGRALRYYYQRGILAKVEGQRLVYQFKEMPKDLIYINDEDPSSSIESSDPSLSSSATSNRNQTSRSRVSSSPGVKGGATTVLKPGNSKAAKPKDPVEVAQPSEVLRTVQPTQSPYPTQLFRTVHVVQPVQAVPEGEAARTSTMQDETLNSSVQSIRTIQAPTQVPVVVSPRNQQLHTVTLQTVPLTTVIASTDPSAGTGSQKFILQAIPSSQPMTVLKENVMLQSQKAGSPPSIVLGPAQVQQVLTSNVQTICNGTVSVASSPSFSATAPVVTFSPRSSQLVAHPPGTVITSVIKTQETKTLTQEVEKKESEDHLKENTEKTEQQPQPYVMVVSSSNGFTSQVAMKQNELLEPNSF
In short: as §1

[6] = biological target: T5, EHF (Homo sapiens, UniProt Q9NZC4 1-300); conditions: protein: recombinant; tags: N-terminal GST; dsDNA, one strand shown
T5 sequence: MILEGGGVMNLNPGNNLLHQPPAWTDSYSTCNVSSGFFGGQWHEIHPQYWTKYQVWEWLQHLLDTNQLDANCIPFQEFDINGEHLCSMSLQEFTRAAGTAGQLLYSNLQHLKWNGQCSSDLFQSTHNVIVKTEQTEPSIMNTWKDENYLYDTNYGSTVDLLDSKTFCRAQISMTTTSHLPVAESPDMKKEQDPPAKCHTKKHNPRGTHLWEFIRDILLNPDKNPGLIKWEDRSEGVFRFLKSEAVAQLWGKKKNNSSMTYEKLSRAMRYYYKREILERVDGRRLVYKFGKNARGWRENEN
In short: as §1

[7] = biological target: SPI1 (Homo sapiens, UniProt P17947 1-270); conditions: protein: recombinant; tags: N-terminal GST; dsDNA, one strand shown
In short: as §1

[8] = biological target: SPIB (Homo sapiens, UniProt Q01892 1-262); conditions: protein: recombinant; tags: N-terminal GST; dsDNA, one strand shown
Chain of SPIB (Q01892 whole entry): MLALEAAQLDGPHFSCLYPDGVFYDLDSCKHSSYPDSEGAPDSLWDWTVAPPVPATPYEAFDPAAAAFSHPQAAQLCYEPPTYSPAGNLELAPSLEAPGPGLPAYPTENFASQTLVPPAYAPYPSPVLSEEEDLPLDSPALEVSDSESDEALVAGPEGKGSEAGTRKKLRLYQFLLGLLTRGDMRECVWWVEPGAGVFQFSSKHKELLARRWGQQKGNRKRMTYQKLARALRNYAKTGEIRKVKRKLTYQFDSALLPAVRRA
In short: as §1

[9] = biological target: T6, ELK3 (Homo sapiens, UniProt P41970 1-407); conditions: protein: recombinant; tags: N-terminal GST; dsDNA, one strand shown
T6 sequence: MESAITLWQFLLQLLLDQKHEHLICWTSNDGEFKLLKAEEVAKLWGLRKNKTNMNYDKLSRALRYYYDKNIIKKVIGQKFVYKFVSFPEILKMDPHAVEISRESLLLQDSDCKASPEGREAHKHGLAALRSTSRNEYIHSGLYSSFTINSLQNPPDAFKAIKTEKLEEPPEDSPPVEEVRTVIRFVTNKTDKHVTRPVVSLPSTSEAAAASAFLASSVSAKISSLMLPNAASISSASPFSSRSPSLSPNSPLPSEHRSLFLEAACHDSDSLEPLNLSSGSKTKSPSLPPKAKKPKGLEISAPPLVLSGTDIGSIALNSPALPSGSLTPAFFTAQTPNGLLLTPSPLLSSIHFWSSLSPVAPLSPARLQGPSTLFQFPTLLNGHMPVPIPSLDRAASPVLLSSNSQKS
In short: as §1

[10] = biological target: T7, FEV (Homo sapiens, UniProt Q99581 1-238); conditions: protein: recombinant; tags: N-terminal GST; dsDNA, one strand shown
T7 sequence: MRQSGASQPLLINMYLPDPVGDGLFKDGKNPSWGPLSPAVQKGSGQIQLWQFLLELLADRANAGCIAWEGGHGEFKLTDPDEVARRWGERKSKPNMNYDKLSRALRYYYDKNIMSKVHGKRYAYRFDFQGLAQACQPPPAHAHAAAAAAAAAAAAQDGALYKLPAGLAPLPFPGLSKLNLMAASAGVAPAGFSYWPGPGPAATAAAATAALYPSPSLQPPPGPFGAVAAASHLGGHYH
In short: as §1

[11] = biological target: ETV5 (Homo sapiens, UniProt P41161 1-510); conditions: protein: recombinant; tags: N-terminal GST; dsDNA, one strand shown
Chain of ETV5 (P41161 whole entry): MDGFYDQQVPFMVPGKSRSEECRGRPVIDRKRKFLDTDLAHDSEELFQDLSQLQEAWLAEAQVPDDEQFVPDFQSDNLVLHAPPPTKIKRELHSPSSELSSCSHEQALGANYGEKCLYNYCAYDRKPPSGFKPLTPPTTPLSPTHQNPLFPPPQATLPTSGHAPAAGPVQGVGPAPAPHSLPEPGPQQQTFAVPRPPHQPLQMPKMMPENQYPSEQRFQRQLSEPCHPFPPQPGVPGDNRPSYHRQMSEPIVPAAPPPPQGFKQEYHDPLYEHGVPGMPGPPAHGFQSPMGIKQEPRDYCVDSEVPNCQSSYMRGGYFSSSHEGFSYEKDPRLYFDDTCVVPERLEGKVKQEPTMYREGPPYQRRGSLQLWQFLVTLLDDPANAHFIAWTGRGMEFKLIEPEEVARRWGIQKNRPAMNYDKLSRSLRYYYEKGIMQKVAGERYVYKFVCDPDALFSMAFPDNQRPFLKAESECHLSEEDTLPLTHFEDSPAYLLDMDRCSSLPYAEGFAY
In short: as §1

[12] = biological target: HSF1 (Homo sapiens, UniProt Q00613 1-529); conditions: protein: recombinant; tags: N-terminal GST; chain copies: 3; dsDNA, one strand shown
Chain of HSF1 (Q00613 whole entry): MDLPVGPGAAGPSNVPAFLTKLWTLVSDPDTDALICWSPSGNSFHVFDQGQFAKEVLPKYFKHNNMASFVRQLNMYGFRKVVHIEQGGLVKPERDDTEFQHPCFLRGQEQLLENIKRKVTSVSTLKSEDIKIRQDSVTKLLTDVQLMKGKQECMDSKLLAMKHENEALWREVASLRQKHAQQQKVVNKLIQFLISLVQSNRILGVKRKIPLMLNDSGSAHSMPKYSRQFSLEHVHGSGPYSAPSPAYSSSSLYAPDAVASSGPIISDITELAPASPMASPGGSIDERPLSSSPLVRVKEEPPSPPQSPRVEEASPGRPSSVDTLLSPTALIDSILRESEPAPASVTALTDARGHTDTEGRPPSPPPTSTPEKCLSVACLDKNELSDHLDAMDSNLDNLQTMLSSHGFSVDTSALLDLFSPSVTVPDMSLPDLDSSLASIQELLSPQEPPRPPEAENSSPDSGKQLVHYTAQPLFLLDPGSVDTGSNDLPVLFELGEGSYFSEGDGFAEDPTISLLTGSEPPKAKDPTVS
In short: as §1

[13] = biological target: T8, SPIC (Homo sapiens, UniProt Q8N5J4 1-248); conditions: protein: recombinant; tags: N-terminal GST; dsDNA, one strand shown
T8 sequence: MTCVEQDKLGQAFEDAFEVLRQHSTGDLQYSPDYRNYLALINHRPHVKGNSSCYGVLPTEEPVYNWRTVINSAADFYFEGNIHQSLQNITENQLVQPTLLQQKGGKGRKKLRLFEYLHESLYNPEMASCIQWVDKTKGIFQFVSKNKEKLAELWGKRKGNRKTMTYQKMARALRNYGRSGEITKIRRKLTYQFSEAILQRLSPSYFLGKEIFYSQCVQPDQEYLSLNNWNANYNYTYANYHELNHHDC
In short: as §1

[14] = biological target: ELF4 (Homo sapiens, UniProt Q99607 1-663); conditions: protein: recombinant; tags: N-terminal GST; dsDNA, one strand shown
Chain of ELF4 (Q99607 whole entry): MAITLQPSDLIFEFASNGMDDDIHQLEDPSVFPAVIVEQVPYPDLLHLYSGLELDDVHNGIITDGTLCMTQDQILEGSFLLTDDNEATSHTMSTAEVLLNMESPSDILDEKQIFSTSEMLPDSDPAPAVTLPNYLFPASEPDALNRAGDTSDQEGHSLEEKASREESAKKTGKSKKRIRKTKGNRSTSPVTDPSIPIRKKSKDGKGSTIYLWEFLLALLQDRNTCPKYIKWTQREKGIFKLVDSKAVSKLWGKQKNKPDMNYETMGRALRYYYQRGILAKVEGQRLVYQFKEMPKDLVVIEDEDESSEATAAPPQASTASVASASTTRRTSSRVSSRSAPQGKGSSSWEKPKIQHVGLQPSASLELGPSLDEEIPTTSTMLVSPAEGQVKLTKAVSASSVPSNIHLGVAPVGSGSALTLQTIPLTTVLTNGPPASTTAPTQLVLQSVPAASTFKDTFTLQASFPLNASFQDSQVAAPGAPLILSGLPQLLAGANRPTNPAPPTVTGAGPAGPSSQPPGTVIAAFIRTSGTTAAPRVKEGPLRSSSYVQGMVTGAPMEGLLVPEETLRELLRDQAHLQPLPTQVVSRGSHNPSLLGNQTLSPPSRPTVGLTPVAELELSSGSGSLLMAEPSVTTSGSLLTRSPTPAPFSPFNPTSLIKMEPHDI
In short: as §1

[15] = biological target: T9, ELK4 (Homo sapiens, UniProt P28324-2 1-405); conditions: protein: recombinant; tags: N-terminal GST; dsDNA, one strand shown
T9 sequence: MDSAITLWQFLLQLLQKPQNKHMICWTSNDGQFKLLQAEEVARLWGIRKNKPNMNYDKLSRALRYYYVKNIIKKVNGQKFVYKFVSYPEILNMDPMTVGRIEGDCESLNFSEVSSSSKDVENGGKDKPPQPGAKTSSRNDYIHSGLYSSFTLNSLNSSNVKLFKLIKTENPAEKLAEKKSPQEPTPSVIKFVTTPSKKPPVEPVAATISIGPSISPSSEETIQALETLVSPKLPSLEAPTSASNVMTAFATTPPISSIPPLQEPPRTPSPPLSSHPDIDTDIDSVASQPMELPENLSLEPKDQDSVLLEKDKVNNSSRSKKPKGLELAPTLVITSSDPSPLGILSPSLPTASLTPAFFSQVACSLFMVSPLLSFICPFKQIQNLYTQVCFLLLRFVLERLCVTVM
In short: as §1

[16] = biological target: T10, ETV2 (Homo sapiens, UniProt O00321 1-342); conditions: protein: recombinant; tags: N-terminal GST; dsDNA, one strand shown
T10 sequence: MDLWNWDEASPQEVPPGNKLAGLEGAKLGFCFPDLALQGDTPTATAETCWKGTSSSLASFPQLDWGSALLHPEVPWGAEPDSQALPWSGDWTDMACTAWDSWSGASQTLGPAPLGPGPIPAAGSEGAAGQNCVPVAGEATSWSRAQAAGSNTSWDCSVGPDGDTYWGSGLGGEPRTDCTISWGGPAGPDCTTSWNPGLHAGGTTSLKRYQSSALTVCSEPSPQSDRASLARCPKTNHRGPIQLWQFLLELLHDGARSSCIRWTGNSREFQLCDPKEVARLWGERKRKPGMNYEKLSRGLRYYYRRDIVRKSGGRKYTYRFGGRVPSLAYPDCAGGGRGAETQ
In short: as §1

[17] = biological target: T11, ELF3 (Homo sapiens, UniProt P78545 1-371); conditions: protein: recombinant; tags: N-terminal GST; dsDNA, one strand shown
T11 sequence: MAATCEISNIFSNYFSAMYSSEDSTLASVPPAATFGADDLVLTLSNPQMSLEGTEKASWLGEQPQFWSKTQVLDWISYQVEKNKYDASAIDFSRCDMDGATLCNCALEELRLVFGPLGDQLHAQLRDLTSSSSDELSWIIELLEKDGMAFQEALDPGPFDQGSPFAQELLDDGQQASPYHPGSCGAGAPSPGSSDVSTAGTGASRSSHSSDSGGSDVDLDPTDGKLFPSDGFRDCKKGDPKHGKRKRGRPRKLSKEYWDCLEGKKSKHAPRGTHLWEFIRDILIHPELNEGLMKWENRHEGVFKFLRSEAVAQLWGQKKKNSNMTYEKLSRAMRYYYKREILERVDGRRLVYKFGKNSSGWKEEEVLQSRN
In short: as §1

[18] = biological target: CRX (Homo sapiens, UniProt O43186 1-299); conditions: protein: recombinant; tags: N-terminal GST; dsDNA, one strand shown
Chain of CRX (O43186 whole entry): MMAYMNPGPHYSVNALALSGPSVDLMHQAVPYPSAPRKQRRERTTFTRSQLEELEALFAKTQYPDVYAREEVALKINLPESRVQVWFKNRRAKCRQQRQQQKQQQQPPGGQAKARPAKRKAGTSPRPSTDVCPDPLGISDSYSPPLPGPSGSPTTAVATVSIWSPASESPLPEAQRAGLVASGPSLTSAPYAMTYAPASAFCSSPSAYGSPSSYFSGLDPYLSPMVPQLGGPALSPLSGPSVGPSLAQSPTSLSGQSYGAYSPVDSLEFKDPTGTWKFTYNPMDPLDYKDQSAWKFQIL
In short: as §1

[19] = biological target: ETV1 (Homo sapiens, UniProt P50549 1-477); conditions: protein: recombinant; tags: N-terminal GST; dsDNA, one strand shown
Chain of ETV1 (P50549 whole entry): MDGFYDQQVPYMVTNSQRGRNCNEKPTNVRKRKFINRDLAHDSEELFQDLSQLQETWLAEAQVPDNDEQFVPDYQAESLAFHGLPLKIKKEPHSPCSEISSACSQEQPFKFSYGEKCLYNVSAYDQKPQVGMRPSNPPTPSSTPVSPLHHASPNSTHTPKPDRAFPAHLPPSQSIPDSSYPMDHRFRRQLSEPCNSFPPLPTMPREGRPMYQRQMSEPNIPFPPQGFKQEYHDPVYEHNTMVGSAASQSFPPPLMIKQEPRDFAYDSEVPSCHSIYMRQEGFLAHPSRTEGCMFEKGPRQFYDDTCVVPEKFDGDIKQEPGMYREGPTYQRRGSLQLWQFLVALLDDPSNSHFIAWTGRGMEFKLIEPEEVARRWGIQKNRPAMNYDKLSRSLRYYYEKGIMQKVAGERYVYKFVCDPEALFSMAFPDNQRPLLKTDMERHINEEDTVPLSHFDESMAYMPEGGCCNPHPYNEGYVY
In short: as §1

ACGATA
binding signal [1]: 1.19 fold enrichment (6-mer frequency, TF over GST control)
binding signal [2]: 1.12 fold enrichment (6-mer frequency, TF over GST control)
binding signal [3]: 1.23 fold enrichment (6-mer frequency, TF over GST control)
binding signal [4]: 1.14 fold enrichment (6-mer frequency, TF over GST control)
binding signal [5]: 1.19 fold enrichment (6-mer frequency, TF over GST control)
binding signal [6]: 1.15 fold enrichment (6-mer frequency, TF over GST control)
binding signal [7]: 1.09 fold enrichment (6-mer frequency, TF over GST control)
binding signal [8]: 1.23 fold enrichment (6-mer frequency, TF over GST control)
binding signal [9]: 1.16 fold enrichment (6-mer frequency, TF over GST control)
binding signal [10]: 1.12 fold enrichment (6-mer frequency, TF over GST control)
binding signal [11]: 1.16 fold enrichment (6-mer frequency, TF over GST control)
binding signal [12]: 1.17 fold enrichment (6-mer frequency, TF over GST control)
binding signal [13]: 1.38 fold enrichment (6-mer frequency, TF over GST control)
binding signal [14]: 1.22 fold enrichment (6-mer frequency, TF over GST control)
binding signal [15]: 1.18 fold enrichment (6-mer frequency, TF over GST control)
binding signal [16]: 1.22 fold enrichment (6-mer frequency, TF over GST control)
binding signal [17]: 1.04 fold enrichment (6-mer frequency, TF over GST control)
binding signal [18]: 1.26 fold enrichment (6-mer frequency, TF over GST control)
binding signal [19]: 1.15 fold enrichment (6-mer frequency, TF over GST control)
